Measured values reported in PubChem BioAssay (NCATS).
Results filed as inconclusive are left out. Where a call stands in place of a potency, no number is given. Active and inactive are the calls of the source. Unless noted, calls come from the whole dose curve; as a rule, active = well fitted curve in either direction with a large enough effect (not every such curve was filed as active); inconclusive = small, poorly fitted or top-dose-only effect, or another doubt; inactive = flat fitted curve, though single readings scatter.

Legend:
[1] = AP1 Signaling Pathway (AID 357);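 note: ME-180 reporter cells stimulated with EGF at its EC50 level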
Outline: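 Read-out was the 460nm/530nm emission ratio (excitation 405nm) after CCF4 loading for 2.5 hours at room temperature. Cells carried an AP-1-driven beta-lactamase reporter, were stimulated with EC50 EGF plus compound for 5 hours, and AC50 values came from titrations.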

[2] = molecular target: Cytochrome P450 1A2 (Homo sapiens) (UniProt P05177); experiment: p450-cyp1a2 (AID 410; calls by dose curve)
Outline: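 20nM CYP1A2, 100uM Luciferin-ME (=Km), 100mM KPO4; cpd 10 min RT; +NADPH regen, 60 min RT; stop/detect 20 min; luminescence. Normalized to furafylline 57 uM = full inhibition.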

[3] = NFAT Signaling Pathway (AID 444); details: Jurkat NFAT-bla M1, carbachol, beta-lactamase ratio, 5 h; at 17.2 µM (top of the series) unless noted;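 note: carbachol stimulus at about its EC50 of 1 µM final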
Outline: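 Read-out: CCF4 FRET ratio (460 nm/530 nm) after 1 h RT dye loading, used for %activity and AC50 from titration series. Cells: Jurkat NFAT-β-lactamase/M1 line, treated with compound plus 1 uM carbachol for 5 h, 37 °C.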

[4] = molecular target: Glucocorticoid receptor (Homo sapiens) (UniProt P04150); experiment: GR-GFP Redistribution (AID 450;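 active = compounds whose dose series gives a full or clear partial fitted curve of increased nuclear translocation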; note: potency is the fitted concentration of half-maximal effect); details: U2OS GR-GFP nuclear translocation, laser cytometry, 2 h
[5] = molecular target: Glucocorticoid receptor (Homo sapiens) (UniProt P04150); experiment: GR-EFC Redistribution (AID 451; calls by dose curve; note: potency is the fitted concentration of half-maximal effect); details: CHO-K1 GR-EFC translocation, beta-gal luminescence, 2 h
Outline: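 Translocation of GR-ED fusion to nuclear EA restores b-gal, read by luminescence after 1 h room-temperature detection. Engineered CHO-K1 biosensor cells, 1,000/well, exposed 2 h at 37 C to titrations up to 46 uM final.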

[6] = molecular target: 3',5'-cyclic-AMP phosphodiesterase 4B (Homo sapiens) (UniProt Q07343); experiment: qHTS Assay for Inhibitors of PDE-IV (AID 607; active = well fitted activation curve with a large enough effect in the main read-out, with a control signal flat, not every such curve was filed as active)
Outline: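 Cell-based read-out of cAMP via a modified cyclic nucleotide-gated channel and membrane potential dye (535/590 nm) in HEK293 cells expressing PDE4 endogenously. Compounds tested up to 22.9 uM final; 100 uM RO 20-1724 reference.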

[7] = qHTS Assay for Lipid Storage Modulators (AID 1519; calls by dose curve); details: Drosophila S3 cells, BODIPY lipid droplet/cell ratio, laser cytometry, cells loaded with oleic acid; for activity change, negative = inhibition: at 25.7 µM (top of the series)
Outline: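 Cells seeded at 5,000 per well were treated with compounds over a concentration series and loaded with oleic acid (400 uM, as added). Lipid droplet fluorescence (488 nm excitation, 500-530 nm channel) was read by laser-scanning cytometry and normalized to 20 uM Triacsin C.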

[8] = molecular target: Ubiquitin carboxyl-terminal hydrolase 1 (Homo sapiens) (UniProt O94782); experiment: Inhibitors of USP1/UAF1: Pilot qHTS (AID 504865; active = well fitted curve in the direction sought with a large enough effect; an effect the other way counts as inactive or inconclusive;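 note: rhodamine fluorescence freed from ubiquitin-rhodamine substrate followed over time; top concentration of the series differs between compounds; nearly all actives have a fitted effect of over 35% in size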)
Outline: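 Kinetic fluorescence assay: 1nM USP1/UAF1, 15 min compound preincubation, then 150nM Ub-Rho; 480/540 nm.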

[9] = Stat Signaling Pathway (AID 446);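 note: ME-180 cervical cancer cells given 40 pM IL-6 alongside compound; SIE-controlled beta-lactamase reporter measured as 460/530 nm FRET emission ratio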
Outline: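 FRET read-out (405 nm excitation, 460/530 nm emission) of a beta-lactamase reporter under a STAT-inducible element in ME-180 cervical carcinoma cells. Cells with compound receive 40 pM IL-6 for 5 h. Values are normalised to AC90 stimulation and AC90 JAK-inhibitor controls.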

[10] = molecular target: Mitogen-activated protein kinase 10 (Mus musculus) (UniProt Q61831); experiment: JNK3 AlphaScreen Assay (AID 530);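 note: kinase came from lysate of stimulated human HepG2 cells; signal reports phosphorylation of biotinylated GST-cJun 1-79 at Ser73 with 10 µM ATP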
Outline: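 Kinase buffer: 20 mM Tris-HCl pH 7.6, 10 mM MgCl2, 1 mM DTT, 0.1 mM Na3VO4, 0.01% Tween-20; ATP 10 uM. Substrate biotin-GST-cJun(1-79), enzyme from activated HepG2 lysates. Detection by Ser73 phospho-antibody AlphaScreen.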

[11] = molecular target: Luciferin 4-monooxygenase (Photinus pyralis) (UniProt P08659); experiment: Biochemical firefly luciferase enzyme assay for NPC (AID 624030; active = well fitted curve in the direction sought with a large enough effect; an effect the other way counts as inactive or inconclusive;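 note: purified P. pyralis luciferase at 10 nM with luciferin and ATP substrate; nearly all actives have a fitted effect of over 70% in size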)
Outline: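 Direct inhibition of firefly luciferase enzyme (10 nM final, 50 mM Tris Acetate) assessed by luminescence within 5 minutes. Percent activity scaled between DMSO and PTC124 positive control, with concentration-effect curves classified by fit quality and response.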

[12] = S16 Schwann cell viability assay (CellTiter-Glo assay) (AID 624031; active = well fitted curve in the direction sought with a large enough effect; an effect the other way counts as inactive or inconclusive;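 note: cellular ATP luminescence as a viability measure; nearly all actives have a fitted effect of over 70% in size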)
Outline: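 Native S16 rat Schwann cells, 500-750 cells/well in DMEM with 10% FBS, dosed with compound after overnight culture and incubated 24h at 37 degree Celsius/5% CO2. Viability by CellTiter-Glo luminescence; % activity normalized to no-cell wells and DMSO-treated cells.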

[13] = S16 Schwann cell PMP22 intronic element beta-lactamase assay (AID 624044; calls by dose curve; note: nearly all actives have a fitted effect of over 15% in size)
Outline: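 Beta-lactamase reporter under a PMP22 intronic regulatory element in stable S16 rat Schwann cells; 24 h compound exposure. 460 nm blue signal normalized between DMSO (0%) and potassium clavulanate, with 535 nm FRET tracking viability; curves classed by r2 and response.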

C2A = experiment: qHTS profiling for inhibitors of Plasmodium falciparum proliferation (AID 504749; active = well fitted curve in the direction sought with a large enough effect; an effect the other way counts as inactive or inconclusive; note: nearly all actives have a fitted effect of over 60% in size); details: P. falciparum in erythrocytes, SYBR Green DNA, 72 h; series mostly up to 12.8 µM
Outline: (§1)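 In a 72 h erythrocytic culture (37 C, humidified, 5% CO2) at 2.5% hematocrit and 0.3% starting parasitemia, compounds were tested; SYBR Green I in detergent lysis buffer stained parasite DNA overnight.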

CP250 = experiment: as above; details: P. falciparum in erythrocytes, SYBR Green DNA, 72 h; series mostly up to 12.8 µM
Outline: as §1

JCK = experiment: as above; details: P. falciparum in erythrocytes, SYBR Green DNA, 72 h; series mostly up to 12.8 µM
Outline: as §1

SC27B = experiment: as above; details: P. falciparum in erythrocytes, SYBR Green DNA, 72 h; series mostly up to 12.8 µM
Outline: as §1

[14] = as above; details: P. falciparum in erythrocytes, SYBR Green DNA, 72 h, at 12.8 µM (top of the series)
Outline: as §1

CP217 = experiment: as above; details: P. falciparum in erythrocytes, SYBR Green DNA, 72 h; series mostly up to 12.8 µM
Outline: as §1

FAB9 = experiment: as above; details: P. falciparum in erythrocytes, SYBR Green DNA, 72 h; series mostly up to 12.8 µM
Outline: as §1

[15] = measured here: cell count channel max response
[16] = measured here: lipid channel max response

3',5'-cyclic-AMP phosphodiesterase 4B (Homo sapiens), sequence (Q07343 whole entry, looked up): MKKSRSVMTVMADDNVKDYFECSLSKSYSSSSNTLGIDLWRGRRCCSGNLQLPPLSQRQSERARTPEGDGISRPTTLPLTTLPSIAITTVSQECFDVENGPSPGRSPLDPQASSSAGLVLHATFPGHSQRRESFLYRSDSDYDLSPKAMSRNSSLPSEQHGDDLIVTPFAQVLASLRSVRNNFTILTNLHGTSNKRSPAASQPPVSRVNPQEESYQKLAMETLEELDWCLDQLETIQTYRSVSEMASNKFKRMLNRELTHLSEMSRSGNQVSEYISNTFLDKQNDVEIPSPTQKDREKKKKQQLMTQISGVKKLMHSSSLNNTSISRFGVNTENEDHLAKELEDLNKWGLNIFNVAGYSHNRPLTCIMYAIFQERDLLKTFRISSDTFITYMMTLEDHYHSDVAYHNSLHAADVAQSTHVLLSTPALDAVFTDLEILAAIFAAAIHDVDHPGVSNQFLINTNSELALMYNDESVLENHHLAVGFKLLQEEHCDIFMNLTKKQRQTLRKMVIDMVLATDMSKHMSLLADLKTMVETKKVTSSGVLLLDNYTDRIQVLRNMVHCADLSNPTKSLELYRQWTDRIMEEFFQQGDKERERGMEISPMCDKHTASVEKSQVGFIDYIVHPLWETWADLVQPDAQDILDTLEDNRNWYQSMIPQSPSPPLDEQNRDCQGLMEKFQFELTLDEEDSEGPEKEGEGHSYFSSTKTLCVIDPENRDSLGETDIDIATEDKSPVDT
Glucocorticoid receptor (Homo sapiens), sequence (P04150 whole entry, looked up, the tested form may be a part): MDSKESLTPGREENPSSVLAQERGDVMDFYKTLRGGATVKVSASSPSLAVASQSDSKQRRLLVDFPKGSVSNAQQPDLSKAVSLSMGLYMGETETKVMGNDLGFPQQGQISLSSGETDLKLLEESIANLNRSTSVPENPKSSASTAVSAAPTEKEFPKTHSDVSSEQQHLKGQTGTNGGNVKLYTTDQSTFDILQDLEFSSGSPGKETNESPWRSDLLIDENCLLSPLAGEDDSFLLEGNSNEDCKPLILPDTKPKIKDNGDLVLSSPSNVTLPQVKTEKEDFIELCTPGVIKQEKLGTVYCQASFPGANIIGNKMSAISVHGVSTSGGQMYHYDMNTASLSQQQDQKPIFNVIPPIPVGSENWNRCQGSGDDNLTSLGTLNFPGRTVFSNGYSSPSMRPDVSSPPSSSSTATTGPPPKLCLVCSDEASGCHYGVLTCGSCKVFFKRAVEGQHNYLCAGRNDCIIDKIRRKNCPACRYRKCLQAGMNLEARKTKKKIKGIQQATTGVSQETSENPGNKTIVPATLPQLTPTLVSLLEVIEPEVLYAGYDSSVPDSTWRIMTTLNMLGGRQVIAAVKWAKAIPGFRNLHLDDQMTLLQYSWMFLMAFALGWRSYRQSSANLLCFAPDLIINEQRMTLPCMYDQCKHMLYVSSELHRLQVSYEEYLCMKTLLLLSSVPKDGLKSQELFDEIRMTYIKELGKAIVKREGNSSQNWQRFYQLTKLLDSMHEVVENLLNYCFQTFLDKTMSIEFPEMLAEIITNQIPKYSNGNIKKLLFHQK
Cytochrome P450 1A2 (Homo sapiens), sequence (P05177 whole entry, looked up): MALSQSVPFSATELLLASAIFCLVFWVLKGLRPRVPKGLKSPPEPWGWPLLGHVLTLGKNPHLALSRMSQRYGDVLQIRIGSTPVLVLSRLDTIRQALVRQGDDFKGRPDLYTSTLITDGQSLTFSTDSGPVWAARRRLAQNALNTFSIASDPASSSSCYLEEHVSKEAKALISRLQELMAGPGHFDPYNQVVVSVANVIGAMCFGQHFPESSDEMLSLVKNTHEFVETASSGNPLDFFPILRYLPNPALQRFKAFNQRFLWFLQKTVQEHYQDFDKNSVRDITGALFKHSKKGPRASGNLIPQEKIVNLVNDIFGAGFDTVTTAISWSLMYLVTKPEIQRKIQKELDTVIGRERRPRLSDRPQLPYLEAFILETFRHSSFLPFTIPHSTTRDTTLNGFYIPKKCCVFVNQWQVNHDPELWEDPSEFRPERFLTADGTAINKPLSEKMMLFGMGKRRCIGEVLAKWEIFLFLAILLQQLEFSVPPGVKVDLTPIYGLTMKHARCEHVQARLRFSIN
Luciferin 4-monooxygenase (Photinus pyralis), sequence (P08659 whole entry, looked up): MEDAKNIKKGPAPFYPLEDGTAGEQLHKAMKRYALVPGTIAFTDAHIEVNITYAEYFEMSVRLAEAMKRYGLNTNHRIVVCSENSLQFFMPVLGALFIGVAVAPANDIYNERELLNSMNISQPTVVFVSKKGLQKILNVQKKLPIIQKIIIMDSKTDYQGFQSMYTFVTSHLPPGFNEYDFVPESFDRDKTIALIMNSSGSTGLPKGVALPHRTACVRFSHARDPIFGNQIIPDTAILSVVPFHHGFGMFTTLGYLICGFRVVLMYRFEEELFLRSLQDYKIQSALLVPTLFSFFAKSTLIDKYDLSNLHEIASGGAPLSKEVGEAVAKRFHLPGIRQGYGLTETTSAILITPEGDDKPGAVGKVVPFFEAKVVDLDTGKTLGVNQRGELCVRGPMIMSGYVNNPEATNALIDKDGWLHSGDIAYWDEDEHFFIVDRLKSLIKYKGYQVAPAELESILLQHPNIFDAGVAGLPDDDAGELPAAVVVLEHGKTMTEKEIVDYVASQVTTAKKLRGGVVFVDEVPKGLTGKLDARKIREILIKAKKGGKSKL
Ubiquitin carboxyl-terminal hydrolase 1 (Homo sapiens), sequence (O94782 whole entry, looked up): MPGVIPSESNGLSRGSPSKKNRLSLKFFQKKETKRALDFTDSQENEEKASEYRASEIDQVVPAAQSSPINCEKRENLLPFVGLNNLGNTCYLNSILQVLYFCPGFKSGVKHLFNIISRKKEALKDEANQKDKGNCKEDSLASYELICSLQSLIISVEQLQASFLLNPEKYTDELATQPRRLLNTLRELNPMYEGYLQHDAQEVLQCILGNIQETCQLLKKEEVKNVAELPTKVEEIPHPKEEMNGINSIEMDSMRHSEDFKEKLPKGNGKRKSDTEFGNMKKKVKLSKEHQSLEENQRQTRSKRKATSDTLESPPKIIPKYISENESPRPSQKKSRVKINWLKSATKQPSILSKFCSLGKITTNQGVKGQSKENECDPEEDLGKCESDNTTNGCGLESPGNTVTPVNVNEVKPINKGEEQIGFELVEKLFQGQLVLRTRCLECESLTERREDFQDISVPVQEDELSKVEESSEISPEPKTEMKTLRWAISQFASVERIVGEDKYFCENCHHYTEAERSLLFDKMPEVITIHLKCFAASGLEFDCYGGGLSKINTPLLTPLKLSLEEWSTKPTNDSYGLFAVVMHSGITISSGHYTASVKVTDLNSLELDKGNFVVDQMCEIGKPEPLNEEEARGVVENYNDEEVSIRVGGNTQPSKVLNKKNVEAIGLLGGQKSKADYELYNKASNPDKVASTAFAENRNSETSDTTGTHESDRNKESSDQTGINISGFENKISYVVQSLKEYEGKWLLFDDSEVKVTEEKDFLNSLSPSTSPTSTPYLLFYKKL

CC(C)(CS)C(=O)N1CCC[C@H]1C(=O)O
outcome [1]: inactive | Potency [2]: inactive | activity change, negative = inhibition [3]: -3.44% (inactive) | Potency [4]: > 20.6 µM (inactive) | Potency [5]: > 20.6 µM (inactive) | outcome [6]: inactive | activity change, negative = inhibition [7]: 1% (inactive) | max response [7, 15]: 2.97% | max response [7, 16]: 4.64% | Potency [8]: inactive

O=C(O)[C@@H](O)[C@@H](O)[C@@H](O)[C@@H](O)C(=O)O (tested in a mixture with another compound)
outcome [1]: inactive | Potency [2]: inactive | activity change, negative = inhibition [3]: -16.6% (inactive) | outcome [9]: inactive | Potency [10]: inactive | outcome [6]: inactive | activity change, negative = inhibition [7]: -0.616% (inactive) | max response [7, 15]: -10.9% | max response [7, 16]: -7.78% | Potency [11]: inactive

NC[C@@H]1O[C@H](O[C@@H]2[C@H](O[C@@H]3O[C@H](CO)[C@@H](COC[C@H]4O[C@@H](CN)[C@@H](O)[C@@H](O)[C@@H]4N)[C@@H]3O)[C@@H](O)[C@@H](N)C[C@H]2N)[C@@H](N)[C@H](O)[C@@H]1O
outcome [1]: inactive | Potency [2]: inactive | activity change, negative = inhibition [3]: -1.32% (inactive) | Potency [4]: > 20.6 µM (inactive) | Potency [5]: > 20.6 µM (inactive) | Potency [10]: inactive | outcome [6]: inactive | activity change, negative = inhibition [7]: -1.17% (inactive) | max response [7, 15]: 1.11% | max response [7, 16]: 2.23% | Potency [8]: inactive

CCC(=O)O[C@@]1(C(=O)SCF)[C@@H](C)C[C@H]2[C@@H]3C[C@@H](F)C4=CC(=O)C=C[C@@]4(C)[C@]3(F)[C@@H](O)C[C@]21C
outcome [1]: inactive | Potency [2]: inactive | activity change, negative = inhibition [3]: -22.7% (inactive) | outcome [9]: inactive | Potency [10]: inactive | outcome [6]: inactive | activity change, negative = inhibition [7]: 1.23% (inactive) | max response [7, 15]: -7.35% | max response [7, 16]: -5.95% | Potency [11]: inactive | outcome [12]: inactive | Potency [13]: inactive | Potency (C2A): inactive | Potency (CP250): inactive | Potency (JCK): inactive | Potency (SC27B): inactive

CC(C)(CO)[C@H](O)C(=O)NCCCO
outcome [1]: inactive | Potency [2]: inactive | activity change, negative = inhibition [3]: 9.07% (inactive) | outcome [9]: inactive | outcome [6]: inactive | activity change, negative = inhibition [7]: -3.05% (inactive) | max response [7, 15]: -6.65% | max response [7, 16]: -8.62% | Potency [8]: inactive

CCC(=O)O[C@@H]1[C@H](C)O[C@H](O[C@H]2[C@@H](N(C)C)[C@H](O)[C@@H](O[C@@H]3[C@@H](CC=O)C[C@@H](C)[C@@H](O)/C=C\C=C/C[C@@H](C)OC(=O)C[C@@H](OC(=O)CC)[C@H]3OC)O[C@H]2C)C[C@]1(C)O
outcome [1]: inactive | Potency [2]: inactive | activity change, negative = inhibition [3]: 3.96% (inactive) | Potency [4]: > 20.6 µM (inactive) | Potency [5]: > 20.6 µM (inactive) | Potency [10]: inactive | outcome [6]: inactive | activity change, negative = inhibition [7]: -0.346% (inactive) | max response [7, 15]: -5.96% | max response [7, 16]: -6.47% | Potency [11]: inactive | outcome [12]: inactive | Potency [13]: inactive | activity, negative = inhibition ([14]; parasite line A): -18.8% (inactive) | activity, negative = inhibition ([14]; parasite line B): -28.9% (inactive) | Potency (C2A): inactive | Potency (CP217): inactive | Potency (CP250): inactive | Potency (FAB9): inactive | Potency (JCK): inactive | Potency (SC27B): inactive

CCC(=O)OCC(=O)[C@@]1(OC(=O)CC)[C@H](C)C[C@@H]2[C@H]3CCC4=CC(=O)C=C[C@]4(C)[C@]3(Cl)[C@@H](O)C[C@@]21C
outcome [1]: inactive | Potency [2]: inactive | activity change, negative = inhibition [3]: -10.9% (inactive) | outcome [9]: inactive | Potency [10]: inactive | outcome [6]: inactive | activity change, negative = inhibition [7]: -9.54% (inactive) | max response [7, 15]: -5.37% | max response [7, 16]: -14.6%
